The structures appear in SMILES notation. Records with an inconclusive call do not appear. The source made the active and inactive calls. Unless noted, the call rests on the fitted dose curve; in most records, active means well fitted curve in either direction with a large enough effect (not every such curve was filed as active); inconclusive means small, poorly fitted or top-dose-only effect, or another doubt; inactive means flat fitted curve, though single readings scatter.

Assay [1] concerns the target Lysosomal acid glucosylceramidase (Homo sapiens) (UniProt P04062). Kind of assay: Glucocerebrosidase-p2 (AID 348; in the data active means potency below about 10 µM; further: potency means the concentration at half of the fitted maximal effect). The following applies: purified GBA, blue fluorogenic substrate, 40 min. The gist of the method:
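Compounds titrated from 0.6 nM upwards against 0.2 nM enzyme in pH 5.9 citric acid/KH2PO4, taurocholate, tween-20; blue fluorogenic substrate 80 uM, 40 min room temperature, stopped and read Ex 365/Em 440 for AC50.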

A short description of assay [2]: AP1 Signaling Pathway (AID 357).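 Further: ME-180 reporter cells stimulated with EGF at its EC50 level; on the % scale 0 is the no-effect control and ±100 the full control effect.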 The following applies: ME-180 AP-1-bla reporter, EGF-induced, beta-lactamase ratio, 5 h; at 7.69 µM (top of the series) unless noted. The gist of the method: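 Beta-lactamase reporter under AP-1 response element, ME-180 background. Stimulus: EC50 EGF. Compound exposure 5 h, 37 °C. Detection: CCF4, 2.5 h RT, 460/530 nm. Values: AC50 from titration.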

Assay [3] is described as follows: NFAT Signaling Pathway (AID 444).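 Further: carbachol stimulus at about its EC50 of 1 µM final; on the % scale 0 is the no-effect control and ±100 the full control effect.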 The following applies: Jurkat NFAT-bla M1, carbachol, beta-lactamase ratio, 5 h; at 7.69 µM (top of the series) unless noted. In outline: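 Read-out: CCF4 FRET ratio (460 nm/530 nm) after 1 h RT dye loading, used for %activity and AC50 from titration series. Cells: Jurkat NFAT-β-lactamase/M1 line, treated with compound plus 1 uM carbachol for 5 h, 37 °C.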

Assay [4] can be described thus: Stat Signaling Pathway (AID 446).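 Further: ME-180 cervical cancer cells given 40 pM IL-6 alongside compound; SIE-controlled beta-lactamase reporter measured as 460/530 nm FRET emission ratio; on the % scale 0 is the no-effect control and ±100 the full control effect.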 To be noted: ME-180 SIE beta-lactamase reporter, IL-6 stimulated, 5 h; at 7.69 µM (top of the series) unless noted. The gist of the method:
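ME-180 cells carrying a SIE-driven beta-lactamase reporter are stimulated with 40 pM IL-6 for 5 h at 37C in the presence of compound. The 460/530 nm FRET substrate ratio is read after 2.5 h at RT. Data are normalised to 300 pM IL-6 and to 125 nM JAK inhibitor controls.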

Assay [5] deals with Glucocorticoid receptor (Homo sapiens) (UniProt P04150). Nature of the assay: GR-EFC Redistribution (AID 451; calls by dose curve; further: potency means the concentration at half of the fitted maximal effect). The following applies: CHO-K1 GR-EFC translocation, beta-gal luminescence, 2 h. The gist of the method:
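Translocation of GR-ED fusion to nuclear EA restores b-gal, read by luminescence after 1 h room-temperature detection. Engineered CHO-K1 biosensor cells, 1,000/well, exposed 2 h at 37 C to titrations up to 46 uM final.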

Assay [6] concerns the target Mitogen-activated protein kinase 10 (Mus musculus) (UniProt Q61831). Nature of the assay: JNK3 AlphaScreen Assay (AID 530).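 Further: kinase came from lysate of stimulated human HepG2 cells; signal reports phosphorylation of biotinylated GST-cJun 1-79 at Ser73 with 10 µM ATP; on the % scale 0 is the no-effect control and ±100 the full control effect.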 The following applies: JNK3 lysate, c-Jun phosphorylation; series mostly up to 57.1 µM. In outline:
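Compound titrations were preincubated 15 minutes at room temperature with substrate, antibody and pre-activated JNK3-containing HepG2 lysate. Reactions were started with 10 uM ATP and stopped with EDTA-containing bead buffer for AlphaScreen detection.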

Assay [7] deals with 3',5'-cyclic-AMP phosphodiesterase 4B (Homo sapiens) (UniProt Q07343). Nature of the assay: qHTS Assay for Inhibitors of PDE-IV (AID 607; active means well fitted activation curve with a large enough effect in the main read-out, with a control signal flat, not every such curve was filed as active; further: % of control where 0% means no effect). The following applies: HEK293 ACTOne CNG channel cells, membrane potential fluorescence; series mostly up to 22.9 µM. The gist of the method:
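HEK293 ACTOne cells with CNG channel (1000/well), endogenous PDE4; membrane potential dye, compounds up to 22.9 uM final. Fluorescence Ex 535/Em 590; RO 20-1724 (100 uM final) as reference.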
Background: qHTS replaces the single test concentration by a dilution series.

A short description of assay [8]: qHTS Assay for Lipid Storage Modulators (AID 1519; calls by dose curve). The following applies: Drosophila S3 cells, BODIPY lipid droplet/cell ratio, laser cytometry, cells loaded with oleic acid; for activity change, negative = inhibition: at 57.5 µM (top of the series). The gist of the method:
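Cells seeded at 5,000 per well were treated with compounds over a concentration series and loaded with oleic acid (400 uM, as added). Lipid droplet fluorescence (488 nm excitation, 500-530 nm channel) was read by laser-scanning cytometry and normalized to 20 uM Triacsin C.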

Assay [9] is described as follows: Primary qHTS for small molecule stabilizers of the endoplasmic reticulum resident proteome: Secreted ER Calcium Modulated Protein (SERCaMP) assay (AID 1508630; active means well fitted curve in the direction sought with a large enough effect; an effect the other way counts as inactive or inconclusive; further: on the % scale 0 is the no-effect control and ±100 the full control effect). The following applies: SH-SY5Y GLuc-SERCaMP (Gaussia luciferase released on ER calcium loss) secretion, thapsigargin, luminescence; series mostly up to 38.4 µM. In outline:
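GLuc-SERCaMP-expressing SH-SY5Y cells, pretreated 16 h with compound, are challenged with thapsigargin to empty ER calcium stores; after 4 h, coelenterazine is added directly to the medium and luminescence is imaged.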

Assay [10] deals with Cytochrome P450 3A4 (Homo sapiens) (UniProt P08684). Kind of assay: qHTS Assay for Activators of Cytochrome P450 3A4 (AID 885; active means well fitted curve in the direction sought with a large enough effect; an effect the other way counts as inactive or inconclusive; further: nearly all actives have a fitted effect of over 65% in size). To be noted: recombinant CYP3A4, Luciferin-PPXE luminescence, 60 min; series mostly up to 57.1 µM. The gist of the method: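 Human CYP3A4 (20 nM) with Luciferin-PPXE at 25 uM (its KM) in 200 mM KPO4; 10 min compound preincubation, then NADPH regeneration and 60 min reaction at RT. Luciferin read by luminescence; normalized to 57 uM ketoconazole full inhibition.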
Sequence of Cytochrome P450 3A4 (Homo sapiens) (P08684 whole entry, looked up): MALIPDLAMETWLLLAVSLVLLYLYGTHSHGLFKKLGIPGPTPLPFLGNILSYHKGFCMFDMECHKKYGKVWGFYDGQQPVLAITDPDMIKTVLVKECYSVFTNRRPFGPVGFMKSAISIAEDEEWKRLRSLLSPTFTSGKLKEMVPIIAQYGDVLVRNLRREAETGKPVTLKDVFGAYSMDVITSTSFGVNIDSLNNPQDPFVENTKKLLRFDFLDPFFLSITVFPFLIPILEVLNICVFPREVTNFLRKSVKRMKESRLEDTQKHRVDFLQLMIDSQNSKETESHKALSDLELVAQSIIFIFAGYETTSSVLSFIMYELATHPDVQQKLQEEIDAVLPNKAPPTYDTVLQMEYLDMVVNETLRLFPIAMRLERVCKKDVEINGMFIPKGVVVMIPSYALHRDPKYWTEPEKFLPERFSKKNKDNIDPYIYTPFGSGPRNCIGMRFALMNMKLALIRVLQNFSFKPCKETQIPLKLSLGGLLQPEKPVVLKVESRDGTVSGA

Assay [11] in a line: qHTS Assay for Identification of Small Molecule Agonists for Hypoxia Response Element Signaling Pathway (AID 914; active means well fitted activation curve with a large enough effect in the signal ratio, with a control signal flat, not every such curve was filed as active; the % refers to the signal ratio; further: % of control where 0% means no effect). To be noted: ME-180 (cervical carcinoma) HRE-bla reporter, beta-lactamase ratio, CoCl2, 17 h; activation: stronger effect = higher value. In outline: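 Compounds in a titration series were added to ME-180 reporter cells alongside an EC50 level of CoCl2. After 17 hours, beta-lactamase activity was read as the 460nm/530nm emission ratio of CCF4, giving AC50 values.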

Setting [12] is: measured here: cell count channel max response.
Setting [13] is: measured here: lipid channel max response.

Sequence of Glucocorticoid receptor (Homo sapiens) (P04150 whole entry, looked up, the tested form may be a part): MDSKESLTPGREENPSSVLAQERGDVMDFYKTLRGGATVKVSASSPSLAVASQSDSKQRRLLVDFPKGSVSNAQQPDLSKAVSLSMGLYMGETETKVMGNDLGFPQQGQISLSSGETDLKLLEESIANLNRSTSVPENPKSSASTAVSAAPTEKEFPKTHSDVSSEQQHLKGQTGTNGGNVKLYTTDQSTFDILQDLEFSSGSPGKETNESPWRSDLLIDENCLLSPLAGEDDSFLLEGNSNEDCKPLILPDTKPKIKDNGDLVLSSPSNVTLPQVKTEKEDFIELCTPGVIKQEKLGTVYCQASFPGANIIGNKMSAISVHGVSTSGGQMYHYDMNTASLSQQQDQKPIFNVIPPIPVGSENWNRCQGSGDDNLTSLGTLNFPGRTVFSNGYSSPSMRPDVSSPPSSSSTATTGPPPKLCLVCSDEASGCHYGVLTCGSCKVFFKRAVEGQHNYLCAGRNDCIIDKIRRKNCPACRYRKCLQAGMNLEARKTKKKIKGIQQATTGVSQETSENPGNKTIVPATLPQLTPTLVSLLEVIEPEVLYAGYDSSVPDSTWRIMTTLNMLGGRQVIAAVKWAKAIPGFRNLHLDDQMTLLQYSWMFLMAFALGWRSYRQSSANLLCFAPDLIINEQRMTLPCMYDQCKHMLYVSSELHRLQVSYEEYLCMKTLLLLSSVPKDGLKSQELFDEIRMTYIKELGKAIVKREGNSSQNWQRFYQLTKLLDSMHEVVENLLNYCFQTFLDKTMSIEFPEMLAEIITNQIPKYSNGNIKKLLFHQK
Sequence of 3',5'-cyclic-AMP phosphodiesterase 4B (Homo sapiens) (Q07343 whole entry, looked up): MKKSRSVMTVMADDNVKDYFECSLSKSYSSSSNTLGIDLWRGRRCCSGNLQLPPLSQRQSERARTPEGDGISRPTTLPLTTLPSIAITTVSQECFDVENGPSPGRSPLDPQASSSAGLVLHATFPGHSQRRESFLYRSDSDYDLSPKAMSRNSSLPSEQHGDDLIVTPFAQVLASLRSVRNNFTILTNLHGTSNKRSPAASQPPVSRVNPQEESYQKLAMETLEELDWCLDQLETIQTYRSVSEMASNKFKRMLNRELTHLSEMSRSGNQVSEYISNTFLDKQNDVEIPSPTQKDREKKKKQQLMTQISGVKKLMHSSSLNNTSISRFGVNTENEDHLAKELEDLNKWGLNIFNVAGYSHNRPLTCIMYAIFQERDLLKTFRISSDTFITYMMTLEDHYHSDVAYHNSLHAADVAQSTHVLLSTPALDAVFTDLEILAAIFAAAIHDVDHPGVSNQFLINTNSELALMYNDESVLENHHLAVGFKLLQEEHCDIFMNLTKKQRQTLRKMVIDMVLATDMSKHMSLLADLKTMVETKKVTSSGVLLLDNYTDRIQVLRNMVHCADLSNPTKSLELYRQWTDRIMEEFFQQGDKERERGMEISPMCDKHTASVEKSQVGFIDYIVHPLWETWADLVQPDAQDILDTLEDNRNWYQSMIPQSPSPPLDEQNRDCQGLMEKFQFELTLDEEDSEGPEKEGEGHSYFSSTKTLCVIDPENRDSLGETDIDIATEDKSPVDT
Sequence of Lysosomal acid glucosylceramidase (Homo sapiens) (P04062 whole entry, looked up): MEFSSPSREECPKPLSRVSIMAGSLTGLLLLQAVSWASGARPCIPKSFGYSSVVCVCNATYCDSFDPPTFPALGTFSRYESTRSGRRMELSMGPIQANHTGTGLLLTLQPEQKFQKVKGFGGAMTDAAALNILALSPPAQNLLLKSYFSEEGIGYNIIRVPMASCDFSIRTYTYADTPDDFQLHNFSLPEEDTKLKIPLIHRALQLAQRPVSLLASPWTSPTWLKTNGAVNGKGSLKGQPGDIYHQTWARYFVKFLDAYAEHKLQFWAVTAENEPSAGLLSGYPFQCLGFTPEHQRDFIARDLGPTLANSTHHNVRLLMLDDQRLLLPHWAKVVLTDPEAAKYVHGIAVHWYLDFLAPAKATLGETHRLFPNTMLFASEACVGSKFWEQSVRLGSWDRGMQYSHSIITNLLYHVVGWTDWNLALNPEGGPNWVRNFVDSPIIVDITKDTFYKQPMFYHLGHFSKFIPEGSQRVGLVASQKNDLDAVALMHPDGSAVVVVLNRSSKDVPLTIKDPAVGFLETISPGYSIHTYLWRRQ

With `COc1ccc(NC(=O)N2CC[C@@]3(CCCN(C(C)=O)C3)C2)cc1`, the Potency is > 11.4 µM (inactive) in [1] and > 46 µM (inactive) in [5]. Further, the activity change, negative = inhibition in assay [2] was -3.83% (inactive); in assay [3], 13.8% (inactive); in [8], 5.28% (inactive). Moreover, the activity, negative = inhibition in [4] is 6.12% (inactive). For the same molecule, the Potency result in assay [6] and in assay [7] was “inactive” in each case. Besides, the values for the max response in [8] (setting [12]) and in [8] (setting [13]) were 4.36% and 12%, respectively. Besides, the result in [9] was inactive.

Take `COc1ccc(NC(=O)N2CC3(CCNCC3)C2)cc1`: the values for the Potency in [1] and in assay [5] were > 11.4 µM (inactive) and > 46 µM (inactive), respectively. Moreover, the activity change, negative = inhibition in [2] is 7.88% (inactive); in assay [3] it was 6.29% (inactive); in [8] it was 5.62% (inactive). Further, in assay [4], the activity, negative = inhibition was -3.83% (inactive). Besides, the Potency result in assay [6] and in assay [7] was “inactive” each time. For the same molecule, the max response in assay [8] (setting [12]) came to 12.7%; in assay [8] (setting [13]) it was 23%. For the same molecule, the outcome in assay [9] was inactive.

For the molecule `COCC(=O)N1CCC2(CC1)CN(c1cccc(-c3ccccc3)c1)C2`, the figures for the Potency in [1] and in [5] were > 11.4 µM (inactive) and > 46 µM (inactive), respectively. In addition, the activity change, negative = inhibition in assay [2] is -29.8% (inactive); in assay [3], 19.3% (inactive); in assay [8], 3.02% (inactive). Further, the Potency entry in assay [6] and in assay [7] was “inactive” throughout. The max response in [8] (setting [12]) was -3.81%; in assay [8] (setting [13]) it was 0.928%. Moreover, the outcome in assay [9] was inactive.

As to `O=C(c1cnccn1)N1CCC[C@@]2(CCN(c3ccccn3)C2)C1`, the Potency in assay [1] is > 11.4 µM (inactive); in [5], > 46 µM (inactive). For the same molecule, the activity change, negative = inhibition in assay [2] is 7.84% (inactive); in assay [3], 0.825% (inactive); in [8], 3.99% (inactive). Besides, the activity, negative = inhibition in [4] was 0.945% (inactive). Further, the Potency result in assay [6], in assay [7] and in assay [10] was “inactive” throughout. For the same molecule, the max response turned out to be 24.1% in assay [8] (setting [12]) and 26.9% in assay [8] (setting [13]). Also, the result in [9] was inactive.

`O=C(Nc1cccc(F)c1)N1CC[C@@]2(CCCN(C(=O)c3ccncc3)C2)C1`: the Potency was > 11.4 µM (inactive) in [1] and > 46 µM (inactive) in [5]. For the same molecule, the values for the activity change, negative = inhibition in assay [2], in assay [3] and in [8] were -4.21% (inactive), 9.18% (inactive) and 5.32% (inactive), respectively. In addition, in assay [4], the activity, negative = inhibition is -6.29% (inactive). Moreover, the Potency result in [6] and in assay [7] was “inactive” throughout. The max response came out at 15.8% in [8] (setting [12]) and 23.2% in assay [8] (setting [13]). In assay [9], the result was inactive.

With `COc1ccc(NC(=O)N2CCCC3(CCN(C(C)=O)CC3)C2)cc1`, the Potency in [1] was > 11.4 µM (inactive); in assay [5], > 46 µM (inactive). Moreover, the activity change, negative = inhibition in assay [2] is -2.44% (inactive); in [3] it was 11.5% (inactive); in assay [8], 5.88% (inactive). Further, the activity, negative = inhibition in [4] is -0.377% (inactive). For the same molecule, the Potency result in assay [6] and in assay [7] was “inactive” in each case. The activation in assay [11] was -9.1% (inactive). Also, the max response in assay [8] (setting [12]) turned out to be 10.9%; in assay [8] (setting [13]), 18.6%. Further, in [9], the result was inactive.

In the case of `COCC(=O)N1CCC2(CC1)CN(c1ccc(-c3ccccc3)cc1)C2`, the Potency in [1] is > 11.4 µM (inactive); in assay [5] it was > 46 µM (inactive). In addition, the activity change, negative = inhibition in [2] is 2.14% (inactive); in assay [3], 14.1% (inactive); in [8], 2.72% (inactive). Also, the activity, negative = inhibition in [4] is -17.6% (inactive). The Potency result in assay [6] and in assay [7] was “inactive” each time. Moreover, the max response in assay [8] (setting [12]) was -7.54%; in assay [8] (setting [13]), -3.13%. Moreover, the result in assay [9] was inactive.
